From the supplement of paper PMC10849652 come the findings set out here.

The full data set covers some 7,900 targets. This sample favours those with a hit. About 0.6% of all pairs of compound and target were hits. Values without a mark were called inactive.

UniProt P23786, sequence (P23786 whole entry, looked up): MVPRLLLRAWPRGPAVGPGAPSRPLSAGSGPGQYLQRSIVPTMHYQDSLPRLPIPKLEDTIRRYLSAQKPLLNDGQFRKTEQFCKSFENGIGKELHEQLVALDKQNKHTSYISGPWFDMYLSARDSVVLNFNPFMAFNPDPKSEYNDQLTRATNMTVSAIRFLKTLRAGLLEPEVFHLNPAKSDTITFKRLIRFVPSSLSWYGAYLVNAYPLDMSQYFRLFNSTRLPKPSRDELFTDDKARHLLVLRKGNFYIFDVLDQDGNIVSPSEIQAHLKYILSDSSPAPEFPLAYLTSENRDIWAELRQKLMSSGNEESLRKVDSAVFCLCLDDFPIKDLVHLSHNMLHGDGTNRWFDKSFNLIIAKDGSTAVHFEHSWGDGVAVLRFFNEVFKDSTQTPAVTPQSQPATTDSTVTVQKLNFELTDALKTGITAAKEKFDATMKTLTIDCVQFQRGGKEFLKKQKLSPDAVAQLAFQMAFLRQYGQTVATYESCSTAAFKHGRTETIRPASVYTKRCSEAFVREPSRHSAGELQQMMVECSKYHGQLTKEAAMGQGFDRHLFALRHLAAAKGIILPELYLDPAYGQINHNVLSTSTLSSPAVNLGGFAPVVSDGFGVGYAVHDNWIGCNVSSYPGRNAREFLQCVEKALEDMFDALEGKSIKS
UniProt P00915, sequence (P00915 whole entry, looked up): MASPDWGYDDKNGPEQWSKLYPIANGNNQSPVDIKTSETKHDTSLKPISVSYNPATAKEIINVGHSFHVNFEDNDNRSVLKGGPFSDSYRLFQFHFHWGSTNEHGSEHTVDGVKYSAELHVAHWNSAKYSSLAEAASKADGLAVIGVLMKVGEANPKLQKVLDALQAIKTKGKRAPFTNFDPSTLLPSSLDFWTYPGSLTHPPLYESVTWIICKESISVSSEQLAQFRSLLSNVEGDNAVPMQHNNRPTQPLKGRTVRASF
UniProt P12277, sequence (P12277 whole entry, looked up): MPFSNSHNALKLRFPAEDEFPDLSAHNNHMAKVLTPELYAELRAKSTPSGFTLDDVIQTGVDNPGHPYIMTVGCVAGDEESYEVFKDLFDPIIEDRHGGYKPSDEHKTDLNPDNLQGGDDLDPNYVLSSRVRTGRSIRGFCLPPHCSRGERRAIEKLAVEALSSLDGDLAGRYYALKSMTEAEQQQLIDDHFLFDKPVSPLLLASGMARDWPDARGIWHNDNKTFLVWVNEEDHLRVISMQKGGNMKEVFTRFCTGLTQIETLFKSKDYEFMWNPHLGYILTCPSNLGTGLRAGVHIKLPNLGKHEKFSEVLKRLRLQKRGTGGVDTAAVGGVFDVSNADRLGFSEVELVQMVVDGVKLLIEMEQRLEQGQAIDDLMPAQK
UniProt Q96JM3, sequence (Q96JM3 whole entry, looked up): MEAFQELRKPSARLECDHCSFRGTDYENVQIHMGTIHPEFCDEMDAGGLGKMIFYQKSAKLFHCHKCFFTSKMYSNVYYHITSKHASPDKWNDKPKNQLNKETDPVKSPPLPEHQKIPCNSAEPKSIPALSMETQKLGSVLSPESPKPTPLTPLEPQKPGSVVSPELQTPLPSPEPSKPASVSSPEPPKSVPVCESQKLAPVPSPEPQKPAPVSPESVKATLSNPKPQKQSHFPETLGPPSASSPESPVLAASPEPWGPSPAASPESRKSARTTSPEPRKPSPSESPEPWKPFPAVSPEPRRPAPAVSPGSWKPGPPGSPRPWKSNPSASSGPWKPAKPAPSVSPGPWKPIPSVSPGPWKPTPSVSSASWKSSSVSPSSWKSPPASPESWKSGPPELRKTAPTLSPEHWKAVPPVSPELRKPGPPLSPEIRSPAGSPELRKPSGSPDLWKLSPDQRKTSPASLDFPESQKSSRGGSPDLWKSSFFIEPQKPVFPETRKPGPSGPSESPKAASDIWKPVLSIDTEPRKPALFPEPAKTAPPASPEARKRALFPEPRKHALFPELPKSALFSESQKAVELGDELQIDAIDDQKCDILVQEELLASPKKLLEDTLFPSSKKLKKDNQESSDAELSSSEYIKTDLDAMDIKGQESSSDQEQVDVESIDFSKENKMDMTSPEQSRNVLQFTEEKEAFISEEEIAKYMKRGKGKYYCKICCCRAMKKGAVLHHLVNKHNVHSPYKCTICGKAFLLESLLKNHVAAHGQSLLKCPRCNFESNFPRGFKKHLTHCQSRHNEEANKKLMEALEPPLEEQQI
UniProt Q5VT25, sequence (Q5VT25 whole entry, looked up): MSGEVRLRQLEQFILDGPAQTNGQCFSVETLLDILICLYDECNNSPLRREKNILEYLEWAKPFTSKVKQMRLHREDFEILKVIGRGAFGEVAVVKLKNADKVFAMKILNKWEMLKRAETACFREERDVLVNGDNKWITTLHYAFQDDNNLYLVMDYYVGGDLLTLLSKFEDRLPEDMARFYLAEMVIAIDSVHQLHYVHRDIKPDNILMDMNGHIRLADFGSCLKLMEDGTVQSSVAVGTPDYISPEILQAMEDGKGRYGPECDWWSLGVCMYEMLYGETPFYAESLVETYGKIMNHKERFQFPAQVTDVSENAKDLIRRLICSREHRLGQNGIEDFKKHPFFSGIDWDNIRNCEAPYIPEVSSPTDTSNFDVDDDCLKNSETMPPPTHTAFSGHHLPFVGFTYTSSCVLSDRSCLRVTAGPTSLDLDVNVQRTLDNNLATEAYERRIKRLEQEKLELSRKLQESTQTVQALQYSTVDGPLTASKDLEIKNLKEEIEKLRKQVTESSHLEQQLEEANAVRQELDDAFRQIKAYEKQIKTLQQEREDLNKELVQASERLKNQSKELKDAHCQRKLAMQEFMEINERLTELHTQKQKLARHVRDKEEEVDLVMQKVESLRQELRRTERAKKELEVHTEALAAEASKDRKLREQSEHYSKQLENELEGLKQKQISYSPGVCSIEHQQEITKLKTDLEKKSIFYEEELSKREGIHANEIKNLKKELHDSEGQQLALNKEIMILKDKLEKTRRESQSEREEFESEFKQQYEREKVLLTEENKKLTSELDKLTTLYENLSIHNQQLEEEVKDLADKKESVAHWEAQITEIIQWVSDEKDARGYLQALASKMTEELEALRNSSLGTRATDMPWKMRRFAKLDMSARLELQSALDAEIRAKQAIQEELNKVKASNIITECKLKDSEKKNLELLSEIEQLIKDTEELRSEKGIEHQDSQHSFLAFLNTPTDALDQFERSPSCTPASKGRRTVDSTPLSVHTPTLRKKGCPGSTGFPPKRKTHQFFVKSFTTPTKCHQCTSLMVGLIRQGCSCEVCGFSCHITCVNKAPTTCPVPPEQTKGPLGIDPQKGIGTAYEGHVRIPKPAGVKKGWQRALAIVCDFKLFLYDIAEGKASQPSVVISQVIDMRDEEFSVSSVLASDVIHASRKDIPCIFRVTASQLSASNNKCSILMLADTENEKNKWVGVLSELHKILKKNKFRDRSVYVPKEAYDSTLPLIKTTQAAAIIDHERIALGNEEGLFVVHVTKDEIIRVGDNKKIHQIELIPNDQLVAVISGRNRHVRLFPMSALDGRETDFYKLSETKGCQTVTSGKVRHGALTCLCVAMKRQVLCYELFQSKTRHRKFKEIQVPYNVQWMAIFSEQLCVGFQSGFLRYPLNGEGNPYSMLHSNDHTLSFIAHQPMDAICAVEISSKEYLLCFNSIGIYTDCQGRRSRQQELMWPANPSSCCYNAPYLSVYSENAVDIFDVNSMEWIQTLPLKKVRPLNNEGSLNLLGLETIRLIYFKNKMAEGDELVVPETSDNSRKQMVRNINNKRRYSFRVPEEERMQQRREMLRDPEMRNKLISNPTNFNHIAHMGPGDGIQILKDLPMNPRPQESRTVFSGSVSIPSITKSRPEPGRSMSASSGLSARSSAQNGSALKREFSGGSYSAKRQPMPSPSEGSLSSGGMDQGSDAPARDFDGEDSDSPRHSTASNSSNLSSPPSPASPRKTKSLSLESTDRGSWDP
UniProt Q00536, sequence (Q00536 whole entry, looked up): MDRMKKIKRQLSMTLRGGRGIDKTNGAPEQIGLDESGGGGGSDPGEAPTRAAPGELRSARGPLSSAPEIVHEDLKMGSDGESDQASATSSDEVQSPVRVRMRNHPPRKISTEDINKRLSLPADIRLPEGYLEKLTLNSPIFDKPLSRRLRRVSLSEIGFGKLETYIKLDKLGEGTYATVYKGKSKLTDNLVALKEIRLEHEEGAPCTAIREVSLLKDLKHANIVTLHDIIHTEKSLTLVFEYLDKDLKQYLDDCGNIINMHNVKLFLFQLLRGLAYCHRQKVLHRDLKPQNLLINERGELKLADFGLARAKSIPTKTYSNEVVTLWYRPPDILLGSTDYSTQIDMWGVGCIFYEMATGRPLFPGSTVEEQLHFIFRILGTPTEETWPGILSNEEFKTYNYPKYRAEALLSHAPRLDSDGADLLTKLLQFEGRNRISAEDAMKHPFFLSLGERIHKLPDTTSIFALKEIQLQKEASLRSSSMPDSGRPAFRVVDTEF
UniProt O75909, sequence (O75909 whole entry, looked up): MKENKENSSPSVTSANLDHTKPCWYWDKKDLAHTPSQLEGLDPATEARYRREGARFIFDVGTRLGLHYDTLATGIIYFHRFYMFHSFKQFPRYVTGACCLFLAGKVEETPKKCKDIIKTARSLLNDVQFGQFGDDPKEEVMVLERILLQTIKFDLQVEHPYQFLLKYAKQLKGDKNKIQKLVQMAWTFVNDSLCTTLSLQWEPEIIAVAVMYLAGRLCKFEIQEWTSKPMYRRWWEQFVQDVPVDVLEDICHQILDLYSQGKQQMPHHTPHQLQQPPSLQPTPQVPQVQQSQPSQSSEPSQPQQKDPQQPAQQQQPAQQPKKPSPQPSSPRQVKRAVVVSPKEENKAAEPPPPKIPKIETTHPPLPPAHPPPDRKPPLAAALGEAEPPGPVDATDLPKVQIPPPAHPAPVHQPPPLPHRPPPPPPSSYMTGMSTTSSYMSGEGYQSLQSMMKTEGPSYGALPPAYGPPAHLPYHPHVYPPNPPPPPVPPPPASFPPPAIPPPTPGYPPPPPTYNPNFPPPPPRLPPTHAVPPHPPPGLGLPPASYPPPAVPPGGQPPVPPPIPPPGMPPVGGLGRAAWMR
UniProt Q5JTJ3, sequence (Q5JTJ3 whole entry, looked up): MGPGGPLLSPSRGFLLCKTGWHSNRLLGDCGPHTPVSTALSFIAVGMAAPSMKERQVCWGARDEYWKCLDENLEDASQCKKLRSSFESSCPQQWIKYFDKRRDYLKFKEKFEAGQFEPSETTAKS

Compound in one test: CCCS(=O)(=O)Nc1ccc(F)c(C(=O)c2c[nH]c3ncc(Cl)cc23)c1F
Nature of the test: log2 fold change, soluble protein after heating vs DMSO (PISA); higher = thermal stabilisation; K562 cells, 10 uM, 30 min; active = over 0.2 and 3.5 SD of the protein, either way, in both replicates (recomputed). The essentials:
(§1)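 K562 cells at 2×10^6 cells/mL were given 10 μM compound for 30 min. Aliquots then went through 3 min of heating across 48°C-58°C, were pooled, and were extracted in PBS with 0.5% NP-40 at 4°C, and the supernatant after 21,000xg for 90 min was quantified by TMTpro 16plex LC-MS/MS with channel sums equalised. Thermal stability relative to control samples, from duplicates, is given as log2 fold change.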
Consider CCNB1 (UniProt P14635), for which the log2 fold change was 0.008.

On to CLSPN (UniProt Q9HAW4), for which the log2 fold change was 0.

In the case of CDK6 (UniProt Q00534), the log2 fold change was -0.024.

As to CCNK isoform 4 (UniProt O75909), the log2 fold change is 0.

As to C16orf58 (UniProt Q96GQ5), the log2 fold change was 0.005.

CDC25B isoform 4 (UniProt P30305): the log2 fold change is -0.077.

As for CPQ (UniProt Q9Y646), the log2 fold change is 0.006.

For CCDC57 (UniProt Q2TAC2), the log2 fold change is 0.013.

Regarding C9orf72 (UniProt Q96LT7), the log2 fold change was -0.038.

For CASP3 (UniProt P42574), the log2 fold change is 0.022.

As for CLASP2 isoform 3 (UniProt O75122), the log2 fold change was 0.061.

For CCM2 isoform 2 (UniProt Q9BSQ5), the log2 fold change is 0.009.

As to CCDC9 (UniProt Q9Y3X0), the log2 fold change is -0.009.

For the target CETN2 (UniProt P41208), the log2 fold change is -0.335 (active).

With CKB (UniProt P12277), the log2 fold change is 0.015.

In the case of CKS1B (UniProt P61024), the log2 fold change is -0.17.

Take CDC42BPA isoform 6 (UniProt Q5VT25): the log2 fold change is 0.141.

As to COX20 isoform 2 (UniProt Q5RI15), the log2 fold change was -0.041.

Consider CHKA (UniProt P35790), for which the log2 fold change is 0.019.

With CNOT1 (UniProt A5YKK6), the log2 fold change is 0.046.

As for CHAMP1 (UniProt Q96JM3), the log2 fold change was -0.011.

On to CHERP (UniProt Q8IWX8), for which the log2 fold change was 0.127.

Regarding CERT isoform 3 (UniProt Q9Y5P4), the log2 fold change is 0.061.

Consider CNOT7 (UniProt Q9UIV1), for which the log2 fold change was 0.053.

As to CPT2 (UniProt P23786), the log2 fold change is 0.007.

As to COA6 isoform 2 (UniProt Q5JTJ3), the log2 fold change is -0.009.

Consider COMMD2 (UniProt Q86X83), for which the log2 fold change was 0.159.

CES2 isoform 4 (UniProt O00748): the log2 fold change was -0.105.

With CA1 (UniProt P00915), the log2 fold change is 0.016.

Turning to CHD4 isoform 2 (UniProt Q14839), the log2 fold change was 0.116.

Turning to CD55 isoform 7 (UniProt P08174), the log2 fold change is -0.053.

In the case of CLPTM1L (UniProt Q96KA5), the log2 fold change was 0.016.

On to CSE1L (UniProt P55060), for which the log2 fold change is 0.063.

With C4A (UniProt P0C0L4), the log2 fold change is -0.02.

Consider CDK16 isoform 2 (UniProt Q00536), for which the log2 fold change was 0.027.

For CLUH (UniProt O75153), the log2 fold change is -0.03.

Compound in the next test: CCCc1cc(C)[nH]c(=O)c1CNC(=O)c1cc(-c2ccnc(N3CCN(C)CC3)c2)cc2c1cnn2C(C)C
The description is as above. The essentials:
as §1
CCNB1 (UniProt P14635): the log2 fold change is -0.033.

Consider CLSPN (UniProt Q9HAW4), for which the log2 fold change is -0.012.

For CDK6 (UniProt Q00534), the log2 fold change is -0.027.

In the case of CCNK isoform 4 (UniProt O75909), the log2 fold change was 0.038.

With C16orf58 (UniProt Q96GQ5), the log2 fold change is -0.075.

Turning to CDC25B isoform 4 (UniProt P30305), the log2 fold change was -0.352.

With CPQ (UniProt Q9Y646), the log2 fold change was 0.024.

As to CCDC57 (UniProt Q2TAC2), the log2 fold change was -0.047.

For the target C9orf72 (UniProt Q96LT7), the log2 fold change is 0.007.

CASP3 (UniProt P42574): the log2 fold change was 0.113.

On to CLASP2 isoform 3 (UniProt O75122), for which the log2 fold change is 0.029.

Consider CCM2 isoform 2 (UniProt Q9BSQ5), for which the log2 fold change was 0.052.

In the case of CCDC9 (UniProt Q9Y3X0), the log2 fold change was -0.004.

For the target CETN2 (UniProt P41208), the log2 fold change is -0.034.

Turning to CKB (UniProt P12277), the log2 fold change was -0.016.

Turning to CKS1B (UniProt P61024), the log2 fold change is -0.38.

For CDC42BPA isoform 6 (UniProt Q5VT25), the log2 fold change is -0.013.

In the case of COX20 isoform 2 (UniProt Q5RI15), the log2 fold change was 0.069.

For CHKA (UniProt P35790), the log2 fold change is -0.164.

On to CNOT1 (UniProt A5YKK6), for which the log2 fold change was 0.013.

With CHAMP1 (UniProt Q96JM3), the log2 fold change is -0.003.

Regarding CHERP (UniProt Q8IWX8), the log2 fold change was 0.075.

For the target CERT isoform 3 (UniProt Q9Y5P4), the log2 fold change is 0.02.

Turning to CNOT7 (UniProt Q9UIV1), the log2 fold change is -0.011.

For CPT2 (UniProt P23786), the log2 fold change is 0.016.

Take COA6 isoform 2 (UniProt Q5JTJ3): the log2 fold change is -0.089.

Regarding COMMD2 (UniProt Q86X83), the log2 fold change was 0.019.

Take CES2 isoform 4 (UniProt O00748): the log2 fold change is 0.003.

For the target CA1 (UniProt P00915), the log2 fold change was -0.039.

Regarding CHD4 isoform 2 (UniProt Q14839), the log2 fold change was 0.101.

CD55 isoform 7 (UniProt P08174): the log2 fold change was 0.088.

Turning to CLPTM1L (UniProt Q96KA5), the log2 fold change was -0.015.

On to CSE1L (UniProt P55060), for which the log2 fold change is 0.009.

With C4A (UniProt P0C0L4), the log2 fold change was -0.287.

For the target CDK16 isoform 2 (UniProt Q00536), the log2 fold change was -0.101.

Consider CLUH (UniProt O75153), for which the log2 fold change was 0.049.
